Here are results for one molecule from PubChem BioAssay AID743461 (Broad Institute, 2014).

The test can be described thus: inhibitors of PGC-1a-driven COX5a expression, dose response, cell-based, C2C12 myotubes, RT-qPCR, cherry-picked samples (AID 743461). Particulars: C2C12 myotubes PGC-1a adenovirus, at 0.0285 µM. For orientation: Real-time PCR tracks product formation cycle by cycle.

Structures are written as SMILES. The list shows a part of the results. Unmarked numbers belong to inactive results.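 How the source made its calls: active means fitted dose curve reaching 40% activity at or below the highest valid dose tested; inconclusive means flat fit between 30% and 70%, or an unusable fit; inactive means the rest.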

Turning to `N#Cc1ccc(-c2ccc(C3[C@@H]4CN(S(=O)(=O)c5ccc(F)cc5)C[C@H]3N4)cc2)cc1` (stereo partly specified), the maximal activity is -35.2%.
